Test results reported in PubChem BioAssay (EPA / NIEHS).
Active and inactive are the calls of the source. Rule for the calls: active = hit-call score of the fitted dose curve at least 0.9, where 1 is the maximum; inactive = score below 0.9.

Test: CCTE_Shafer_MEA_acute_per_network_burst_spike_number_mean: CCTE's Neural Acute Assay for Average Number of Spikes in a Network Burst, Shafer Lab (AID 2284019)
Procedure: CCTE_Shafer_MEA_acute assay is conducted using Axion Biosystems 48 well microelectrode array (MEA) plates and Maestro recording system. Each well of the MEA plate contains a grid of 16 microelectrodes embedded in the culture surface. Electrically active cells, such as neurons, can be cultured over the electrodes, and electrical activity in these cells can be recorded extracellularly. The spontaneous firing of neurons is captured from each electrode on a microsecond timescale providing both temporally and spatially precise data. […] The CCTE_Shafer_MEA_acute assay uses primary cultures of rat cortical neurons. As these cultures mature over time, neural networks develop functional activity and form cohesive networks in which electrical activity can be highly coordinated. Baseline 40-minute recordings are made on days post-plating 13 or 15, followed by a secondary 40-minute recording after chemical exposure.CCTE_Shafer_MEA_acute_per_network_burst_spike_number_mean is a component of the CCTE_Shafer_MEA_acute assay. It measures the average number of spikes (action potential firings) in a network burst (temporally-clustered group of spikes across multiple electrodes) as the total number of spikes in a network burst divided by the number of network bursts during a recording in a microelectrode array (MEA) using Axion Biosystems Maestro 768 channel amplifier with the AxIS adaptive spike detector. The recordings before and after chemical treatment are used to calculate a percent change in the mean number of spikes in a network burst in each well.Data from the assay component CCTE_Shafer_MEA_acute_per_network_burst_spike_number_mean was analyzed into 1 assay endpoint. This assay endpoint, CCTE_Shafer_MEA_acute_per_network_burst_spike_number_mean, was analyzed in the negative analysis fitting direction relative to DMSO as the negative control and baseline of activity. Using a type of functional reporter, gain or loss-of-signal activity can be used to understand electrical activity.
Spontaneous activity in the cortical cultures was recorded using an Axion Biosystems Maestro 768 channel amplifier and Axion Integrated Studios (AxIS) v1.8 (or later) software. The amplifier recorded from all channels simultaneously (gain = 1200 x; sampling rate = 12.5 kHz/channel): raw signals were filtered with a Butterworth band-pass filter (300-5000 Hz), which filters out slower local field potentials leaving only fast potentials, i.e., "spikes", arising from extracellular currents associated with action potentials (Pine 2006; Wheeler and Nam 2011). On-line spike detection of filtered signals was conducted with the AxIS adaptive spike detector, using a threshold of 8x the root mean squared (rms) noise on each channel. Any electrodes with rms noise levels greater than 5 uV were grounded (e.g., no data were recorded). Once grounded, an electrode was grounded for the duration of the experiment. All recordings were conducted at 37 C. Wells were deemed usable if on the day of the exposure >/= 10 electrodes were active (defined as >/= 5 spikes/min). On DIV 13 or 15, a minimum of three wells from one cortical culture preparation were treated with each compound (0.03-40 uM). Prior to recording baseline activity, each mwMEA plate was placed in the Maestro at 37 C and allowed to sit for 20 min while firing rates stabilized. Baseline activity (40 min) was recorded before the addition of each compound. An additional 40 min of spontaneous activity was recorded in the presence of each compound. Changes in network parameters relative to baseline were assessed following compound treatment.

outcome, inactive:
CC1(C)S[C@@H]2[C@H](NC(=O)[C@H](N)c3ccccc3)C(=O)N2[C@H]1C(=O)O
CNCCC(Oc1ccc(C(F)(F)F)cc1)c1ccccc1 (stereo unspecified)
CN(C)C(=O)C(CCN1CCC(O)(c2ccc(Cl)cc2)CC1)(c1ccccc1)c1ccccc1
CC(C)C1OCCN1CCOC(=O)NCCCCCCNC(=O)OCCN1CCOC1C(C)C (stereo unspecified)
NC(N)=Nc1nc(CSCCC(N)=NS(N)(=O)=O)cs1
COc1ccc(C(=O)c2ccccc2O)c(O)c1
CCC[Si](OC(C)=O)(OC(C)=O)OC(C)=O
Cc1c(C(N)=O)cc([N+](=O)[O-])cc1[N+](=O)[O-]
COc1cc(CNC(=O)CCCC/C=C/C(C)C)ccc1O
COc1ccccc1Oc1c(NS(=O)(=O)c2ccc(C(C)(C)C)cc2)nc(-c2ncccn2)nc1OCCO
CC1(C)S[C@@H]2[C@H](NC(=O)[C@H](N)c3ccc(O)cc3)C(=O)N2[C@H]1C(=O)O
C1CN(CCOCCN2CCOCC2)CCO1
CC[N+](CC)(CC(=O)Nc1c(C)cccc1C)Cc1ccccc1 (tested in a mixture with another compound)

AC50, active:
CN(C)Cc1cc(C(C)(C)C)c(O)c(C(C)(C)C)c1 51.6 nM
CN(C)CCC(c1ccc(Cl)cc1)c1ccccn1 (stereo unspecified) 3620 nM
O=[N+]([O-])c1cc(S(=O)(=O)Nc2ccccc2)ccc1Nc1ccccc1 1260 nM
